# Source: PubChem BioAssay (NCI)
# Values joined by “and” are separate entries in the source; they are usually repeats but may differ in a detail not shown here. Equal values may be shown once. The panel holds about 79,000 compounds, 15% with a hit somewhere; the sample as a whole holds those more often. The source holds several records for some structures; these can differ, active in one and inactive in another. Active and inactive are the calls of the source. Cut-off read from the data, not from the text of the source: active = growth inhibition above about 70%; inactive = the rest.
# Assays:
# [1] = NCI Yeast Anticancer Drug Screen. Data for the rad50 strain (AID 155);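 note: 0% = growth of vehicle-only cultures of the same strain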; conditions: S. cerevisiae rad50 strain growth inhibition; at 50.0 µM; stronger effect = higher value
# In short: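 Inhibition values express reduced yeast growth in compound-treated cultures relative to vehicle-treated controls.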
# [2] = NCI Yeast Anticancer Drug Screen. Data for the mec2-1 strain (AID 157); conditions: S. cerevisiae mec2-1 strain, at 50.0 µM, stronger effect = higher value
# In short: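 Cells of the genetically defined mec2-1 yeast strain are incubated with test compound. Inhibition of growth is calculated against vehicle-treated controls.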
# [3] = NCI Yeast Anticancer Drug Screen. Data for the sgs1 mgt1 strain (AID 161);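 note: 0% = growth of cultures given vehicle only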; conditions: S. cerevisiae sgs1 mgt1 strain, at 50.0 µM, stronger effect = higher value
# In short: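 Genetically altered yeast, compound exposure, growth inhibition relative to vehicle.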
# [4] = NCI Yeast Anticancer Drug Screen. Data for the cln2 rad14 strain (AID 165);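 note: 0% = growth equal to vehicle treated cultures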; conditions: S. cerevisiae cln2 rad14 strain, at 50.0 µM, stronger effect = higher value
# In short: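 The screen exposed genetically defined yeast (cln2 rad14) to test compounds and scored growth inhibition relative to vehicle-treated controls.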
# [5] = NCI Yeast Anticancer Drug Screen. Data for the bub3 strain (AID 167); conditions: S. cerevisiae bub3 mutant strain, at 50.0 µM, stronger effect = higher value
# In short: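 Steps: expose the mutant yeast strain to compound; grow alongside vehicle-treated cultures; measure growth; express inhibition against the vehicle cultures.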
# [6] = NCI Yeast Anticancer Drug Screen. Data for the mlh1 rad18 strain (AID 175); conditions: S. cerevisiae mlh1 rad18 strain growth inhibition; at 50.0 µM; stronger effect = higher value
# In short: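 Compound-treated yeast growth, normalised to vehicle controls. Strain bears defined DNA repair mutations.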
SMILES,growth inhibition [1],growth inhibition [2],growth inhibition [3],growth inhibition [4],growth inhibition [5],growth inhibition [6]
O=[N+]([O-])c1ccc(NCS(=O)(=O)O)cc1,6.95% (inactive) and -2% (inactive),-14.3% (inactive) and -7.9% (inactive),-9.35% (inactive) and 5.9% (inactive),-12.2% (inactive) and -15.8% (inactive),8.55% (inactive) and -3.05% (inactive),5.7% (inactive) and 17.8% (inactive)
NC(=O)CC(N)C(=O)O (configuration not stated),-4.4% (inactive) and -5.3% (inactive),-30.1% (inactive) and -1.65% (inactive),-10.8% (inactive) and -4.4% (inactive),-1% (inactive) and 11.7% (inactive),1.5% (inactive) and -13.7% (inactive),0.7% (inactive) and 2.65% (inactive)
O=C(O)CCC(=O)c1ccc2ccccc2c1,60% (inactive) and 8.8% (inactive),21.6% (inactive) and 6.95% (inactive),44.8% (inactive) and -5.7% (inactive),11.2% (inactive) and -14.1% (inactive),9.15% (inactive) and -23.1% (inactive),44.2% (inactive) and 40.7% (inactive)
CC(=O)C1CC(CC(=O)O)C1(C)C (configuration not stated),4.65% (inactive) and 10.1% (inactive),-7.25% (inactive) and 9.75% (inactive),-4.4% (inactive) and 12.5% (inactive),13.9% (inactive) and 10.6% (inactive),-1.6% (inactive) and 4.9% (inactive),3.3% (inactive) and 14.9% (inactive)
O=C1OC(=O)C2C3CCCCC3=C3CCCCC3C12 (configuration not stated),2.7% (inactive) and 11.1% (inactive),41.5% (inactive) and -8.4% (inactive),-3.25% (inactive) and 4.25% (inactive),8.6% (inactive) and -9.1% (inactive),22.2% (inactive) and 3.9% (inactive),-5.3% (inactive) and 13.6% (inactive)
Cc1cc(C(=O)O)c(CN2C(=O)c3ccccc3C2=O)c(=O)n1C,-11.3% (inactive) and -1.15% (inactive),20.4% (inactive) and -14.3% (inactive),2.45% (inactive) and -7.1% (inactive),-6.3% (inactive) and 6.85% (inactive),12.1% (inactive) and -19.1% (inactive),-18.9% (inactive) and 9.45% (inactive)
CC(=O)OCC1OC(n2c(N)c(C#N)c(C)c(C#N)c2=S)C(OC(C)=O)C(OC(C)=O)C1OC(C)=O (configuration not stated),-25.4% (inactive) and -28% (inactive),-13% (inactive) and -5.75% (inactive),-7.1% (inactive) and -10.7% (inactive),-30.7% (inactive) and -44.5% (inactive),3.55% (inactive) and -1.5% (inactive),-1.85% (inactive) and -27.7% (inactive)
CC(COC(=O)c1ccccc1)NC1CCCCC1 (configuration not stated),12.3% (inactive) and 21.9% (inactive),1.05% (inactive) and -0.85% (inactive),13.7% (inactive) and 10.7% (inactive),-27.6% (inactive) and -0.55% (inactive),-10.3% (inactive) and 0.7% (inactive),10.4% (inactive) and -0.2% (inactive)
Cc1ccc(C2=Nc3c(N)nc(N)nc3NC(c3ccccc3)C2)cc1 (configuration not stated),78.3% (active) and 79.8% (active),81.8% (active) and 79.5% (active),89.2% (active) and 89.4% (active),63.5% (inactive) and 62.7% (inactive),75.8% (active) and 77.4% (active),90% (active) and 88.4% (active)
Nc1ncnc2c1ncn2C1(CO)OC(CO)C(O)C1O (configuration not stated),13.7% (inactive) and 3.2% (inactive),-9.1% (inactive) and -6.15% (inactive),-13.9% (inactive) and -0.2% (inactive),-0.65% (inactive) and -23.2% (inactive),5% (inactive) and 19.4% (inactive),11.2% (inactive) and -1.25% (inactive)
Clc1ccc(/C=N/N=C/c2ccc(Cl)cc2)cc1,-52.5% (inactive) and -17.1% (inactive),-28.9% (inactive) and -16% (inactive),-42.2% (inactive) and -19.6% (inactive),-23% (inactive) and -20.1% (inactive),-33.3% (inactive) and 6.3% (inactive),-33.5% (inactive) and -18.1% (inactive)
CC1OC(n2cnc3c(N)ncnc32)C(O)C1O (configuration not stated),-3.75% (inactive) and 14.4% (inactive),8.1% (inactive) and -3.35% (inactive),2.5% (inactive) and -12.4% (inactive),-53.2% (inactive) and 5.3% (inactive),0.85% (inactive) and -1% (inactive),-0.4% (inactive) and -13.8% (inactive)
COc1cc([N+](=O)[O-])c(S(=O)(=O)O)cc1N,-7.95% (inactive) and 30.1% (inactive),22.8% (inactive) and 6.65% (inactive),-11.8% (inactive) and -0.8% (inactive),-23.7% (inactive) and 16.8% (inactive),7.2% (inactive) and 16.3% (inactive),-0.75% (inactive) and 38.9% (inactive)
NC(C(=O)O)C(O)C(=O)O (configuration not stated),-14% (inactive) and 2.7% (inactive),5.85% (inactive) and 8.65% (inactive),2.85% (inactive) and -6.75% (inactive),10.4% (inactive) and -5.6% (inactive),-5.75% (inactive) and 4.05% (inactive),0.55% (inactive) and -7.3% (inactive)
Nc1ccc(C(=O)O)c(O)c1,-8.6% (inactive) and 15.1% (inactive),-7.4% (inactive) and -2.45% (inactive),-4.15% (inactive) and -14.9% (inactive),-40.9% (inactive) and 1.75% (inactive),0.25% (inactive) and -2.25% (inactive),-8.05% (inactive) and 24.8% (inactive)
CC(=O)OC1CC2CCC1(C)C2(C)C (configuration not stated),34.9% (inactive) and 30.8% (inactive) and -12.2% (inactive),26.9% (inactive) and 26.1% (inactive) and -20.2% (inactive),25.8% (inactive) and -34.8% (inactive) and -3.7% (inactive),19.9% (inactive) and 18.3% (inactive) and 5.2% (inactive),29.5% (inactive) and -30.4% (inactive) and 3.55% (inactive),4.85% (inactive) and -78.1% (inactive) and -14.2% (inactive)
O=C(O)/C=C/c1ccc(Cl)cc1,16.8% (inactive) and 8.15% (inactive),-8.8% (inactive) and -22.6% (inactive),16.8% (inactive) and 2.3% (inactive),-35.3% (inactive) and -6.2% (inactive),-3.9% (inactive) and -3.4% (inactive),26.9% (inactive) and 13.4% (inactive)
CC(C)C1CCC(NC(=O)Nc2ccccc2)CC1 (configuration not stated),79.5% (active) and 20.6% (inactive),48.5% (inactive) and 20.3% (inactive),70.5% (active) and 43.2% (inactive),46.2% (inactive) and -3.5% (inactive),66.7% (inactive) and 23.6% (inactive),81.1% (active) and 44.8% (inactive)
CCC(C)NC(=O)C1C2CC3OC(=O)C1C3C2 (configuration not stated),9.85% (inactive) and -12.7% (inactive),-4.55% (inactive) and 5.6% (inactive),-2.75% (inactive) and -18.9% (inactive),-42.8% (inactive) and -40.3% (inactive),-9.5% (inactive) and -6.5% (inactive),3.1% (inactive) and -5.65% (inactive)
O=C1C=CC(=O)O1 (tested in a mixture with another compound),13.5% (inactive) and 5.85% (inactive),18% (inactive) and 1.85% (inactive),10.6% (inactive) and 2.55% (inactive),38.1% (inactive) and 4.45% (inactive),30.9% (inactive) and 17% (inactive),22.4% (inactive) and 13.3% (inactive)
CC(=O)OC1OC(C)C(OC(C)=O)C(OC(C)=O)C1OC(C)=O (configuration not stated),6.8% (inactive) and 1.65% (inactive),-4.1% (inactive) and 1.8% (inactive),-5.85% (inactive) and 11.7% (inactive),-0.15% (inactive) and 4.05% (inactive),4.5% (inactive) and -4.2% (inactive),-15.6% (inactive) and 10.3% (inactive)
COc1ccc2c(c1OC)CN(C)CCc1cc3c(cc1C(=O)C2)OCO3,-5.15% (inactive) and -35.8% (inactive),15.7% (inactive) and -17.1% (inactive),-0.5% (inactive) and -14.6% (inactive),49.6% (inactive) and 11.8% (inactive),7.7% (inactive) and -18.5% (inactive),-29.9% (inactive) and -8.35% (inactive)
